Test results reported in article PMC5540273 (PLoS ONE, 2017).

How the values were obtained:
Conditions in all cases: concentration: 1 μM, replicates: in singlicate; n = 1
DMPK2 = system: T1, DMPK2
T1 construct: gene CDC42BPG

DMPK = system: DMPK
DRAK1 = system: T2, DRAK1
T2 construct: gene STK17A

DRAK2 = system: T3, DRAK2
T3 construct: gene STK17B

DYRK1A = system: DYRK1A
DYRK1B = system: DYRK1B
DYRK2 = system: DYRK2
EGFR = system: EGFR
EIF2AK1 = system: EIF2AK1
EPHA1 = system: EPHA1
EPHA2 = system: EPHA2
EPHA3 = system: EPHA3
EPHA4 = system: EPHA4
EPHA5 = system: EPHA5
EPHA6 = system: EPHA6
EPHA7 = system: EPHA7
EPHA8 = system: EPHA8
EPHB1 = system: EPHB1
EPHB2 = system: EPHB2
EPHB3 = system: EPHB3
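Also: KINOMEscan kinase panel screen.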

SMILES	%Inh (DMPK2) [%]	%Inh (DMPK) [%]	%Inh (DRAK1) [%]	%Inh (DRAK2) [%]	%Inh (DYRK1A) [%]	%Inh (DYRK1B) [%]	%Inh (DYRK2) [%]	%Inh (EGFR) [%]	%Inh (EIF2AK1) [%]	%Inh (EPHA1) [%]	%Inh (EPHA2) [%]	%Inh (EPHA3) [%]	%Inh (EPHA4) [%]	%Inh (EPHA5) [%]	%Inh (EPHA6) [%]	%Inh (EPHA7) [%]	%Inh (EPHA8) [%]	%Inh (EPHB1) [%]	%Inh (EPHB2) [%]	%Inh (EPHB3) [%]
Nc1nccc(-c2c(-c3ccc(F)cc3)ncn2C2CCN(Cc3ccccc3)CC2)n1 [SB-219980]	52	0	10	14	0	0	14	10	0	0	0	0	4	21	24	0	1	9	0	20
Cc1ccc(-c2nc(Nc3ccncc3)c3ccccc3n2)s1 [GSK189015]	13	0	5	0	28	3	27	25	0	16	28	0	23	100	30	22	26	24	0	37
O=C(Nc1n[nH]c2nc(-c3cccs3)c(Br)cc12)C1CC1 [SB-735297]	0	0	25	0	13	0	26	0	0	21	0	0	1	0	17	0	8	0	0	0
Cn1cncc1C(=O)NC1CCN(c2ccnc(Nc3ccc(F)cc3)n2)C1 (stereo not drawn) [GSK1379717]	0	0	0	0	0	21	0	15	3	2	0	0	0	0	0	3	4	7	0	0
COc1cccc(NC(=O)Nc2ccc(C)c(-c3ccc(C(=O)Nc4ccncc4)cc3)c2)c1 [GSK1398474]	5	0	0	9	9	43	22	17	7	20	1	5	15	2	13	13	25	10	4	18
COc1ccc(-c2coc3ccc(-c4nnc(C)o4)cc23)cc1	0	0	0	0	40	0	0	0	0	0	8	17	33	0	26	0	0	0	12	31
COc1nccc(-c2c(-c3ccc(F)cc3)ncn2CCCN2CCOCC2)n1 [SB-282852]	0	8	0	0	0	61	10	8	8	0	0	10	0	0	0	0	0	0	0	0
COC(=O)c1cccc(NC(=O)NC2CCN(c3ccnc(Nc4ccc(OC)cc4)n3)C2)c1 (stereo not drawn) [GSK1379746]	0	0	4	10	11	15	9	31	0	6	6	0	4	0	0	3	12	21	8	5
COC(=O)c1cccc(NC(=O)NC2CCN(c3ccnc(Nc4ccc(F)cc4)n3)C2)c1 (stereo not drawn) [GSK1379725]	0	0	0	0	18	0	0	0	0	8	16	0	5	0	0	0	0	8	14	0
COc1ccc(Nc2nccc(-c3ccc(NC(=O)c4cc5cc(F)ccc5[nH]4)cc3)n2)cc1 [GSK1229496]	4	0	69	19	14	0	0	14	0	0	1	1	0	0	0	0	10	3	0	0
Cl.Cl.Cl.N#Cc1ccc(CCNc2nccc(-c3cccc(CN4CCNCC4)c3)n2)cc1 [GSK2137462]	41	10	0	0	0	0	24	11	2	19	8	14	13	0	3	9	14	18	0	15
FC(F)(F)c1ccccc1-c1cc(-c2c[nH]nc2-c2ccccn2)ccn1 [GW679396]	7	16	14	2	0	13	12	0	0	0	0	0	2	0	0	6	17	24	7	2
